Screens from PubChem BioAssay.
NTR1 ag: agonists of human neurotensin receptor NTR1; activation, % at 20 µM; NTR1-U2OS beta-arrestin-GFP spot imaging, agonist mode; actives 0.17% (n = 330,000); P30989;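 active means activation at or above 40% of the spot to cytoplasm intensity ratio, with at least 20 cells analyzed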;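 further: 0% = DMSO without peptide and 100% = 100 nM NTR1 peptide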
Target sequence (P30989 whole entry, looked up): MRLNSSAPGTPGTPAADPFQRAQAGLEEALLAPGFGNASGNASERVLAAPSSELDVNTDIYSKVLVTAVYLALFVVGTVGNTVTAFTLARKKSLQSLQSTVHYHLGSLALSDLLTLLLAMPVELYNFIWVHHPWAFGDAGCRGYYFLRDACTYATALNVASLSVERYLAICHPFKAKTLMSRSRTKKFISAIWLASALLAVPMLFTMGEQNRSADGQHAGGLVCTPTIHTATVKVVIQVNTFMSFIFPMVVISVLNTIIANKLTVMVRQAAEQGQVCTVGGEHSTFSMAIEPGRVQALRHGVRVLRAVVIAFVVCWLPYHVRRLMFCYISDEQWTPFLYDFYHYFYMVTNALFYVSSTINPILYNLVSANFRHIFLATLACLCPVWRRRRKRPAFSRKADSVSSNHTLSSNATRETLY
APOBEC3A inh: blocks human APOBEC3A ssDNA deamination; AID 493011; inhibition, % at 20 µM; P31941; actives 0.41% (n = 330,000); recombinant A3A, FAM/TAMRA ssDNA deamination fluorescence;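 active means at least 40% inhibition at 20 µM here, with at most 30% in a related deaminase screen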;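 further: plate controls were A3A with DMSO for no effect and wells lacking A3A enzyme for full effect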
APOBEC3G inh: APOBEC3G (human) deaminase inhibition; inhibition, % at 20 µM; Q9HC16; actives 0.28% (n = 330,000); recombinant A3G, ssDNA deamination FAM/TAMRA fluorescence;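 active means inhibition of at least 40% at 20 µM, with no more than 30% in the related APOBEC3A deaminase screen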;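 further: plate controls were DMSO wells with A3G for no effect and wells lacking A3G enzyme for full effect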
AHR act: human AHR activation; P35869; activation, % at 5 µM; actives 2.5% (n = 320,000); AHR-responsive luciferase reporter cells, luminescence; in the data active means activation above about 47%;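 further: 0% = vehicle wells and 100% = reference agonist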
A3G conf: confirmation of human APOBEC3G DNA deaminase inhibitors; shares compounds with APOBEC3G inh; recombinant A3G ssDNA deaminase, UDG/FAM-TAMRA fluorescence; inhibition, % at 20 µM; actives 72% (n = 890); AID 493152;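 active means inhibition reaching a set limit in any replicate at 20 µM, the limit being 80% of the first screen's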
UDG A3G counter: E. coli UDG inhibition in APOBEC3G counter-screen; 710 tested, under 10 active; inhibition, % at 20 µM; shares compounds with APOBEC3G inh; AID 504715; UDG counterscreen, FAM/TAMRA oligo fluorescence;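 active means compounds giving 40% or more inhibition at 20 µM in any one of the three replicates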;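 further: plate controls were DMSO wells with UDG and oligo for no effect and DMSO wells lacking both for full effect; inhibitors lower the FAM signal released by uracil excision and alkaline cleavage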
* = called active by the depositor. In the library only some 3.2% were active in any assay of this set; here they are far more common.

Screening O=C1OC[C@H](Cc2ccc3c(c2)OCO3)/C1=C\c1ccc2c(c1)OCO2 returned NTR1 ag 0.3, APOBEC3A inh -3.2, APOBEC3G inh -5.9 and AHR act 14.9.
For COC(=O)c1ccc(C)c(-n2c(C)cc(C=O)c2C)c1 the results were NTR1 ag -0.9, APOBEC3A inh 1.2, APOBEC3G inh -5.6 and AHR act 2.9.
Screening CSc1cccc(NC(=S)N2CCC(N(C)C3CCCC3)CC2)c1 returned NTR1 ag 0.2, APOBEC3A inh -2.6, APOBEC3G inh -6.5 and AHR act 3.1.
Screening S=c1[nH]nc(-c2cccnc2)n1/N=C/c1ccccc1 returned NTR1 ag 0.4, APOBEC3A inh -3.2, APOBEC3G inh 43.7*, AHR act 3.5, A3G conf 80.5* and UDG A3G counter -2.9.
Cn1c(CNc2ccc(O)cc2)nc2ccccc21 was read as NTR1 ag 0.9, APOBEC3A inh -2.3, APOBEC3G inh -5.0 and AHR act 15.1.
`O=C(COc1ccc(Cl)cc1)Nc1nnc(-c2ccc3c(c2)CCCC3)o1` gave NTR1 ag 7.9, APOBEC3A inh -3.0, APOBEC3G inh -7.8 and AHR act 27.4.
Screening CCN(CC)S(=O)(=O)c1cc(NC(=O)Cn2ncc(Cl)c(Cl)c2=O)ccc1C returned NTR1 ag -0.5, APOBEC3A inh 13.5, APOBEC3G inh 54.9*, AHR act 0.9 and A3G conf 15.7.
Screening Cc1c(C(=O)Nc2ccc3nc(N4CCOCC4)sc3c2)oc2ccccc12 returned NTR1 ag 20.4, APOBEC3A inh 1.1, APOBEC3G inh -3.1 and AHR act 24.0.
Screening C=CCn1c(N)c(C(=O)NCCC2=CCCCC2)sc1=S returned NTR1 ag 5.7, APOBEC3A inh 1.8, APOBEC3G inh 47.2*, AHR act 1.5 and A3G conf 8.0.
CCCC(C)c1nnc(NC(=O)C2CC(=O)N(CCc3ccc(F)cc3)C2)s1 (configuration not stated) was read as NTR1 ag 0.7, APOBEC3A inh 1.8, APOBEC3G inh 45.1*, AHR act 3.0, A3G conf 21.6* and UDG A3G counter 3.0.
For Nc1ccccc1Sc1nc2ccccc2[nH]1 the results were NTR1 ag 1.5, APOBEC3A inh 0.2, APOBEC3G inh 56.6*, AHR act 43.8 and A3G conf 1.5.
O=S(=O)(/N=S1/CC=CCN1S(=O)(=O)c1ccccc1)c1ccccc1 (configuration not stated) was read as NTR1 ag 0.3, APOBEC3A inh -6.8, APOBEC3G inh 62.3*, AHR act 1.7, A3G conf 74.6* and UDG A3G counter -2.7.
`Cc1sc(NC(=O)c2ccccc2)c(C(=O)c2ccccc2)c1C` gave NTR1 ag 1.9, APOBEC3A inh 1.6, APOBEC3G inh 50.2*, AHR act -1.4, A3G conf 36.9* and UDG A3G counter -2.5.
Screening O/N=C\c1cnc(N2CCN(c3ccccc3)CC2)s1 returned NTR1 ag -2.3, APOBEC3A inh -1.7, APOBEC3G inh -8.4 and AHR act 12.3.
For CCOP(=O)(Nc1ccc2oc(=O)c3ccccc3c2c1)OCC the results were NTR1 ag 0.8, APOBEC3A inh -1.3, APOBEC3G inh -5.5 and AHR act 8.4.
O=[N+]([O-])c1cc2c(cc1/C=N/n1c(-c3ccccc3)n[nH]c1=S)OCO2 was read as NTR1 ag -0.1, APOBEC3A inh -2.9, APOBEC3G inh 54.8*, AHR act 10.6, A3G conf 83.5* and UDG A3G counter -3.3.
Screening O=[N+]([O-])c1ccccc1/C=N/n1c(-c2cccnc2)n[nH]c1=S returned NTR1 ag 0.0, APOBEC3A inh -4.2, APOBEC3G inh 69.4*, AHR act 8.4, A3G conf 80.5* and UDG A3G counter -0.7.
`Cc1ccn2c(C(=O)c3ccc(Cl)cc3)cnc2c1` gave NTR1 ag -3.5, APOBEC3A inh 3.1, APOBEC3G inh 45.6*, AHR act 0.0 and A3G conf 5.8.
Screening Cc1cc2nc(C)c(=O)n(C)c2cc1C returned NTR1 ag -0.6, APOBEC3A inh -2.5, APOBEC3G inh -2.6 and AHR act -0.6.
For O=C(O)C(=O)/C(=C\c1ccc([N+](=O)[O-])cc1)c1ccc2ccccc2n1 the results were NTR1 ag -0.1, APOBEC3A inh -1.7, APOBEC3G inh -16.6 and AHR act 22.0.
